Active and inactive are the calls of the source.

Assay [1] concerns PRMT1 (protein arginine N-methyltransferase 1). Nature of the assay: PRMT1 binders on small-molecule microarrays, primary screen, biochemical, small-molecule microarray, 635 nm fluorescence (AID 1088).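 Note: binding of Prmt1 protein to compounds spotted on small-molecule microarray slides.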 The following applies: small-molecule microarray binding, higher = more signal.
Assay [2] in a line: yeast growth modulation, basal conditions, primary screen, YJM789 clinical isolate, OD600, 24 h (AID 1089).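 Note: growth of clinical yeast isolate S. cerevisiae YJM 789 seeded 1000 cells per well; test concentration not given here.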 The following applies: S. cerevisiae YJM789 growth, higher = more signal, called active from +8 up or from −8 down.
Assay [3] is described as follows: fission yeast growth modulation, primary screen, strain 972, OD600, 24 h, no modulator (AID 1090).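 Note: basal condition with compound alone and no growth modifier present; test concentration not given here.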 The following applies: S. pombe 972 growth, higher = more signal, called active from +8 up or from −8 down.
Assay [4] in a line: S. cerevisiae growth modulation with rapamycin, primary screen, strain BY4716, OD600, 96 h (AID 1091). Note: test concentration not given here. The following applies: higher = more signal, called active from +8 up or from −8 down.
For assay [5], the target named is Torsin-1A-interacting protein 2 (Homo sapiens) (UniProt Q8NFQ8). Description: LULL1 binders on small-molecule microarray, primary screen, cell lysate, human LULL1 lysate, 635/667 nm fluorescence (AID 1092).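 Note: probe is lysate of COS7 cells overexpressing human LULL1; score merges per-feature 667 nm fluorescence with signal-to-noise.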 The following applies: hLULL1 lysate binding, 635 nm fluorescence, higher = more signal.
Assay [6] in a line: E. coli growth modulation, two-sided OD650, primary screen, E. coli filamentation project, strain DRC41, 24 h (AID 1093).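 Note: MC1000 strain lacking acrAB efflux and sulA so SOS filamentation is blocked; test concentration not given here.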 The following applies: OD650, 24 h, higher = more signal, called active from +8 up or from −8 down.
Assay [7] can be described thus: small-molecule microarray binders of probe aLefty2, primary screen, biochemical, biotinylated probe, 635/667 nm fluorescence (AID 1094).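 Note: score merges spot fluorescence near 667 nm with spot signal-to-noise ratio.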 The following applies: higher = more signal.
In assay [8] the test system is Noggin (protein binding on small-molecule microarray). Nature of the assay: Noggin binders on small-molecule microarray, primary screen, biochemical, 635/667 nm fluorescence (AID 1095).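 Note: score merges 667 nm feature fluorescence with signal to noise over triplicate slides.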 The note with it: 635 nm fluorescence, higher = more signal.
Assay [9] addresses Neurogenic locus notch homolog protein 3 (Homo sapiens) (UniProt Q9UM47). Description: NOTCH3 binders on small-molecule microarray, primary screen, biochemical, 635/667 nm fluorescence (AID 1096). The following applies: NOTCH3 binding, 635 nm fluorescence, higher = more signal.
Assay [10] in a line: small-molecule microarray binders of probe aEGFR, primary screen, biochemical, biotinylated probe, 635/667 nm fluorescence (AID 1097).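 Note: probe is a biotinylated anti-EGFR antibody binding compounds printed on slides; score combines fluorescence near 667 nm and signal to noise of each spot.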 The note with it: higher = more signal.

Chain of Neurogenic locus notch homolog protein 3 (Homo sapiens) (Q9UM47 whole entry, looked up): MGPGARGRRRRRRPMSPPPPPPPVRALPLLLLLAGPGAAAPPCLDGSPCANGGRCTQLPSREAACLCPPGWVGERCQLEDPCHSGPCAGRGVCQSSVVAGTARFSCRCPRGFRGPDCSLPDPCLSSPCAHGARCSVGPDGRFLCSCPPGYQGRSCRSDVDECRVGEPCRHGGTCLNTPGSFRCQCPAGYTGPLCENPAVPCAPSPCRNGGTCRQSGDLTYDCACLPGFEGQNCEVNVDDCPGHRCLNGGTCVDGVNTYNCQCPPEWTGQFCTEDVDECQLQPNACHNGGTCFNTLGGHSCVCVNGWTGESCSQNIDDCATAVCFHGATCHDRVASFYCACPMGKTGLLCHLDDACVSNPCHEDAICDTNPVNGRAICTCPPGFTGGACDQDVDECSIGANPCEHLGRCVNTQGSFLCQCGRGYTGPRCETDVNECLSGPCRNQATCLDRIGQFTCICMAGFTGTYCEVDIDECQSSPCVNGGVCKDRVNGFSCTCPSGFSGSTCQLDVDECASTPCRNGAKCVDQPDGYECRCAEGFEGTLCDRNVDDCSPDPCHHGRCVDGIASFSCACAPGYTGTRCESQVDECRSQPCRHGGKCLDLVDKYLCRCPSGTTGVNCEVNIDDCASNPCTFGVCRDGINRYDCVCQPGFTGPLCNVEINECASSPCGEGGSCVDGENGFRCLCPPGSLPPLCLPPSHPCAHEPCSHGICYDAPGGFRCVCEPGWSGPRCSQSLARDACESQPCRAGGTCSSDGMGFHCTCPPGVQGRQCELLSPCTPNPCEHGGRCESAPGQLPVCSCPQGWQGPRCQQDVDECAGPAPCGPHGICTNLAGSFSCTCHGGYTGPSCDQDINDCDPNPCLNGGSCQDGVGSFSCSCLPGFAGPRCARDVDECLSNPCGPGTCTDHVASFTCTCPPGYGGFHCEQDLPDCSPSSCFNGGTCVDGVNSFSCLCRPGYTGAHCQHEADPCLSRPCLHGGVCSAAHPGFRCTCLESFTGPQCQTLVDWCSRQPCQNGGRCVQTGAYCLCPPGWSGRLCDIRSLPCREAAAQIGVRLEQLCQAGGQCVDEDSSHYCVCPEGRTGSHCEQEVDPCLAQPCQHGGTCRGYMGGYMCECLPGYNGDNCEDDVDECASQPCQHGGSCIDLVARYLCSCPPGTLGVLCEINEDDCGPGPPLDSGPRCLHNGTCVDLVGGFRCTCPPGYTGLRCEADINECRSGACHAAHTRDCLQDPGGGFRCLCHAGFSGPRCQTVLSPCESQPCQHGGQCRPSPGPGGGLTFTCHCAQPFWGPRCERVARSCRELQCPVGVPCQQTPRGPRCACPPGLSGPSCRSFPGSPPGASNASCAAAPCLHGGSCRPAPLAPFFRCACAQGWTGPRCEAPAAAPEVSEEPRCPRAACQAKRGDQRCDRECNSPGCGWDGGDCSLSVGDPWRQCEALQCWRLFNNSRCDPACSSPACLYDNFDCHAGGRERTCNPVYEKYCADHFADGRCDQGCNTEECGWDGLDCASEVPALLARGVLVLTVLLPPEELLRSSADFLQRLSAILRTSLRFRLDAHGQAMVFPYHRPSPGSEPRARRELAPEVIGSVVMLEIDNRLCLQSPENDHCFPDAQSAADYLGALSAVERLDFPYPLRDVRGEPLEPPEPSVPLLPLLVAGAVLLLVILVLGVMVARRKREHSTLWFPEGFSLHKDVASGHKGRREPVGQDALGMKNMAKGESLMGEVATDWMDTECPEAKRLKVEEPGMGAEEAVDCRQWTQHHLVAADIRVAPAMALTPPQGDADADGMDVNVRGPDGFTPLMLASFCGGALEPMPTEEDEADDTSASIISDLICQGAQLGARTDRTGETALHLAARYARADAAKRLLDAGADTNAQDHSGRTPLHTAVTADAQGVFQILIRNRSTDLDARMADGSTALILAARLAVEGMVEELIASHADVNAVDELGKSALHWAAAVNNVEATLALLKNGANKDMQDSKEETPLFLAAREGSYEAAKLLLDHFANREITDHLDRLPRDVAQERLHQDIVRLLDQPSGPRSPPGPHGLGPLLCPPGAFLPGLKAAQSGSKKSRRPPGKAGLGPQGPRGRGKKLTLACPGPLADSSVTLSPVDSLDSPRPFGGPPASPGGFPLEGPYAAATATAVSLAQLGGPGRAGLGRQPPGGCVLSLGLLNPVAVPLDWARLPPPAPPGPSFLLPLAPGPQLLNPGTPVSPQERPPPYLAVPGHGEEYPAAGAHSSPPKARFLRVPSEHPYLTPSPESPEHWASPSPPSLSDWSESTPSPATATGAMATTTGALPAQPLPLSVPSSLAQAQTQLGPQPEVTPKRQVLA
Chain of Torsin-1A-interacting protein 2 (Homo sapiens) (Q8NFQ8 whole entry, looked up): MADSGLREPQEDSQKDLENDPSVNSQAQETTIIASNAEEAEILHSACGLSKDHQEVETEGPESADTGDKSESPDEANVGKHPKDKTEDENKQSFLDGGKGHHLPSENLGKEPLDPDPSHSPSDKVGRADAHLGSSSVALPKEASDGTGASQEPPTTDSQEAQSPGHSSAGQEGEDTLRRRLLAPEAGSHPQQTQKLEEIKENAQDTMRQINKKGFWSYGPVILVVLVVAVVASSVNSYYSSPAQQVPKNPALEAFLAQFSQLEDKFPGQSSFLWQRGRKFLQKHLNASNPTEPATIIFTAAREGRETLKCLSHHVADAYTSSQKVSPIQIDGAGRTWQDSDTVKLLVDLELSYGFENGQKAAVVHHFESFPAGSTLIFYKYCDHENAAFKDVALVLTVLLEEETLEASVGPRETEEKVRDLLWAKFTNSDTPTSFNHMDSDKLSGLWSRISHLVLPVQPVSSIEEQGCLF

As for `O=C1C=CC(=O)[C@@H]2CC(COc3ccccc3)=C3[C@@H](CCc4ccccc4)OB(O)C[C@@H]3[C@H]12`, the composite z-score in assay [1] is 0.702; in assay [5] it was -0.188; in [7] it was -0.289; in assay [8] it was 0.533; in [9] it was 0.49; in assay [10], 0.0338. The z-score in assay [2] is 0.168 (inactive); in assay [3] it was -8.15 (active); in assay [4], 0.203 (inactive); in assay [6] it was -0.125 (inactive).

Consider `CCCC[C@H]1OB(O)C[C@H]2C1=C(C)C[C@H]1C(=O)N(Cc3ccccc3)C(=O)[C@H]12`, for which the composite z-score in assay [1] was 0.705; in assay [5], 0.342; in [7] it was -0.102; in assay [8] it was 0.919; in [9], 0.666; in assay [10], 0.0215. The z-score in assay [2] is -0.482 (inactive); in assay [3] it was -1.33 (inactive); in assay [4], -1.04 (inactive); in [6], 1.75 (inactive).

`CCOC(=O)C1=C[C@@H](C(C)C)N(S(=O)(=O)c2ccc(C)cc2)[C@H]1c1ccc(C(C)C)cc1`: the composite z-score in [1] is 1.25; in [5] it was 3.02; in assay [7], 0.112; in assay [8] it was 0.75; in assay [9], 1.09; in [10], -0.0381. Moreover, the z-score in [2] was 0.129 (inactive); in assay [3] it was 2.04 (inactive); in assay [4], 0.612 (inactive); in assay [6] it was -0.35 (inactive).

With `COc1cc(CO)ccc1OC(C)=O`, the composite z-score is 0.657 in assay [1]; 0.0135 in assay [5]; -0.332 in assay [7]; 0.601 in assay [8]; 0.317 in [9]; -0.112 in assay [10]. The z-score is -2.07 (inactive) in assay [2], -1.44 (inactive) in assay [3], -0.377 (inactive) in [4] and 1.14 (inactive) in [6].

As for `Cc1cc(C)cc(N2C(=O)CS(=O)(=O)C2c2cccc([N+](=O)[O-])c2)c1` (stereo not given), the composite z-score in assay [1] worked out at 1.13; in [5] it was 2.13; in assay [7], 0.788; in assay [8], 0.0104; in assay [9], 0.726; in [10], 0.477. Moreover, the z-score in assay [2] is -0.703 (inactive); in [3], -1.22 (inactive); in assay [4], -0.522 (inactive); in assay [6], -0.268 (inactive).

Consider `Cc1ccc([C@H]2[C@H](C(=O)O)[C@H](Sc3ccccc3)[C@@H](C(C)C)N2S(=O)(=O)c2ccc(C)cc2)cc1`, for which the composite z-score in assay [1] was 1.03; in assay [5] it was 3.03; in [7], 0.179; in assay [8] it was 0.0176; in assay [9], 1.13; in [10] it was -0.0679. Moreover, the z-score in assay [2] was -0.611 (inactive); in assay [3], -0.0319 (inactive); in [4] it was -0.993 (inactive); in [6], -1.69 (inactive).

Take `CCOC(=O)C1=C[C@@H](CC)N(S(=O)(=O)c2ccc(C)cc2)[C@H]1c1ccccc1`: the composite z-score was 1.18 in assay [1]; 2.71 in assay [5]; 0.097 in assay [7]; 0.13 in [8]; 1.1 in assay [9]; 0.0356 in [10]. Moreover, the z-score in [2] was -0.595 (inactive); in [3], 0.849 (inactive); in assay [4], 0.567 (inactive); in [6] it was -0.556 (inactive).

(Values after PubChem BioAssay.)
